# Measured values reported in PMC12136788.
# Numbering of substitutions follows the chain as printed. In all, about 5,800 sequences were measured (“enrichment r”: median about 0.68, highest 2% from about 11 on). This is one part of a sample in which the highest values are shown more often than they occur.
# B1: chr5:172042892:172042993:-|3pUTR|ENSG00000072786|msi1|FALSE|unique (ssRNA)
# RNA: GGGAGUUCUACAGUCCGACGAUCGAUUCUCCCGCUUCAACCUUGAGUAGCUGGGACGACAGAUACAUGCUACUGCACCCAGCUAGGUUAAGGUUCUGUAUACUCUGUCUUUCUAAAGCAAUUCCCUGGAAAUUUUCUCAACAUCAACAGAGGAUUGAGCAUCA
# B2: chr12:85264020:85264122:+|3pUTR|ENSG00000133640|unk|FALSE|unique (ssRNA)
# RNA: GGGAGUUCUACAGUCCGACGAUCCAUAGUAUUUCAGUUACUUUCCACAGCUGUGUUGCUCAAUAAUAGCAUCCAGUGAACUUUAGUAUUUUUUUGUUUUUCCUGUAUUUUAUUAAAAUAUUUCAUCUAGAGAUAACUGAAGUGCAACAGAGGAUUGAGCAUCA
# B3: chr1:32196422:32196614:+|3pUTR|ENSG00000084652|msi1|FALSE|unique (ssRNA)
# RNA: GGGAGUUCUACAGUCCGACGAUCACAGUUGUUUCUGUGUCCUGUUCUACCCCCACUCCAGUACAUAACUACUAUGUACUGUGUAGAGCCAUUCUAUAUGCUGAAUGUUCUGCUGUUGCAAACUUGCCAGGGUAUUAGCCAGUGCAACAGAGGAUUGAGCAUCA
# B4: chr17:67075675:67075776:-|3pUTR|ENSG00000198265|unk|FALSE|unique (ssRNA)
# RNA: GGGAGUUCUACAGUCCGACGAUCAUUCCUUAUUUCCAUAGCCAGUCAAGGAUUCUAACGCUGCUUCCAUCUGAUACUCUUCUUAGAUUCUGCAUCAAAUGCUUAUUUUGACUUACAACAAGCUUACUCUUCCUCAGCAUUACACAACAGAGGAUUGAGCAUCA
# B5: chr8:41543231:41543332:+|3pUTR|ENSG00000147536|msi1|FALSE|unique (ssRNA)
# RNA: GGGAGUUCUACAGUCCGACGAUCAAACCAUUAUUAAAUUUCCAUUCUGCAGCAGAAGGCACCUCUGGACGGCUCCCGGCUUGUAGUUUAAUGAAGUAUGUGCUCCCUGCUGUUAACCCGCAGCCCUCCCCAACUCUCCAGCAGCAACAGAGGAUUGAGCAUCA
# B6: ENSG00000176244:stop:overlap|stop_codon|ENSG00000176244|stop_codon|NA|stop_codon (ssRNA)
# RNA: GGGAGUUCUACAGUCCGACGAUCAAGAUGCGACGAGUGCCUAUAUUUCUAAAGCAAAGGAGCUGAUAGAAAAAUACGGAAUUUAGAAUACAGCAUAUGAGGAAUUUUUCCUUUUGAAGACUUCCAAAUGCUAUCAUGACCUAACAACAGAGGAUUGAGCAUCA
# B7: chr15:78283234:78283431:-|three_prime_utr|ENSG00000140395|control|control|control (ssRNA)
# RNA: GGGAGUUCUACAGUCCGACGAUCUCUCCAGGCUUAUGCUGCAAAGAGAAUGUACGGAUUGAUCAUGACAUUCCUUACCUUCUUAGGCUUGUUUAAAAGAAAUAUAGCAUUUAUUGUAGCAAAGACUUAAAUUUUGUAGAUACACAACAGAGGAUUGAGCAUCA
# B8: chr4:138171397:138171528:-|3pUTR|ENSG00000151012|msi1|total|mutant (ssRNA)
# RNA: GGGAGUUCUACAGUCCGACGAUCAUUAUGGCAAAGAGGAGAGAAAGAAAUUUAUUUUACAUUGACAUUGCAUUGCUUCCCCUCCGAUACCAAUUCCGAUAACAAACACUCAUGCUUUAAUGGAUUAUACCCAGAGCACUUUGACAACAGAGGAUUGAGCAUCA
# B9: chr3:97755980:97756081:+|3pUTR|ENSG00000080224|unk|FALSE|unique (ssRNA)
# RNA: GGGAGUUCUACAGUCCGACGAUCUAAUUAAAAAUCUCUUUCCUACCUUUAGUAAUUUGUAGGAUGAACUGUAUGCAUUUAGAUAGAAAUUGCUUUUGUUAAAUUUACAUUUAAACACAUCUUCAUUCACUUAGAGAAGCCAUACAACAGAGGAUUGAGCAUCA
# B10: chr3:62294137:62294238:+|3pUTR|ENSG00000144724|msi1|FALSE|unique (ssRNA)
# RNA: GGGAGUUCUACAGUCCGACGAUCUGAGACCCUUUAGUUAUUCUCCAUUAAUGCUUCUUAGUUUGUAAUACCAUACCUCACAGUAGGUAGAAGAAUGAAAACUUCUGCAGGUGUGUAAUUUUGAAACUAGUCCUCUAAAAAUUCCAACAGAGGAUUGAGCAUCA
# B11: chr19:33301014:33301115:-|3pUTR|ENSG00000245848|unk|FALSE|unique (ssRNA)
# RNA: GGGAGUUCUACAGUCCGACGAUCUCCCUGCGAGGAGGGGAGAAUUCUUGGGGCUGAGCUGGGAGCCCGGCAACUCUAGUAUUUAGGAUAACCUUGUGCCUUGGAAAUGCAAACUCACCGCUCCAAUGCCUACUGAGUAGGGGGCAACAGAGGAUUGAGCAUCA
# B12: chr3:31636526:31636632:+|3pUTR|ENSG00000163527|unk|FALSE|unique (ssRNA)
# RNA: GGGAGUUCUACAGUCCGACGAUCCAAAAUGUGAUGAGAGCUUCUUGAACCGGUAAACUAGUACAGGUCUGAGAAAGACAUAUUAGAAGAAUCAUUAUACUUCCUUGAAUUAUAUUUAUUUUCAUGUUUCUCUAAUGCAAAGAACAACAGAGGAUUGAGCAUCA
# B13: chr8:41543231:41543332:+|3pUTR|ENSG00000147536|msi1|total|mutant (ssRNA)
# RNA: B5 RNA with U83C, A84C
# B14: ENSG00000070961:be:win_5101|3pUTR|ENSG00000070961|bound_else_gene|NA|bound_elsewhere_windowed (ssRNA)
# RNA: GGGAGUUCUACAGUCCGACGAUCAUGACCACCAUUGUCUUUGAUACAUUUAUUUUAAUUCUUAAGUGGCCAAAUAACAGAUUAGGUAAAAUGAGAUUACAUGAAAAGGUUCUAAAAUGAUAUAUUUAGAUGCAAUAAUUAACCCAACAGAGGAUUGAGCAUCA
# B15: chr4:138171397:138171528:-|3pUTR|ENSG00000151012|msi1|FALSE|unique (ssRNA)
# RNA: B8 RNA with C83U, C84A, C95U, C96A
# B16: chr6:53267885:53267986:-|3pUTR|ENSG00000012660|msi1_unk|FALSE|overlapping (ssRNA)
# RNA: GGGAGUUCUACAGUCCGACGAUCUUUAAUGUAAAUCUAAUAGUACUUGUAAUUUCUUUCUGCUUAGAAUCUAAAGAUGUGUUUAGAACCUCUUGUUUAAAAAUAAUAGACUGCUUAUCAUAAAAUCACAUCUCACACAUUUGACAACAGAGGAUUGAGCAUCA
# Molecular target: T1, UNK ZnF1-6 (called full-length) (human, UniProt Q9C0B0 30-357)
# T1 sequence: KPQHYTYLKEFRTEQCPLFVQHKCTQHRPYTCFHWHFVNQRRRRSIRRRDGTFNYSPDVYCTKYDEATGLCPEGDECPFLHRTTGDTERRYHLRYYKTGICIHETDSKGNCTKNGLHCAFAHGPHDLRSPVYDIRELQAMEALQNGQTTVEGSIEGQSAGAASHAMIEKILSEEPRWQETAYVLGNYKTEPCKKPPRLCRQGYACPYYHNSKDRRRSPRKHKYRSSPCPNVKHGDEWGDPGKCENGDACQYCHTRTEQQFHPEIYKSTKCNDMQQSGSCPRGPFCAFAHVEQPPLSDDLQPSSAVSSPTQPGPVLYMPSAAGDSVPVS
# Assay: nsRBNS (natural sequence RNA bind-n-seq); RBNS binding buffer (assumed for nsRBNS): 25 mM Tris pH 7.5, 150 mM KCl, 3 mM MgCl2, 0.01% Triton X-100, 500 ug/ml BSA, 20 U/ml SUPERase-In, 4 C; UNK is unkempt and MSI1 is Musashi-1; names of the RNAs are library labels; protein concentration not given here; high values mean tight binding
row,Binder,binding signal [enrichment R]
1,B1,0.494
2,B2,10
3,B3,0.631
4,B4,1.05
5,B5,11.4
6,B6,0.808
7,B7,13.8
8,B8,0.489
9,B9,10.1
10,B10,16.2
11,B11,4.16
12,B12,1.21
13,B13,1.48
14,B14,3.73
15,B15,73.9
16,B16,10.2
